In PubChem BioAssay (NCATS):
Results filed as inconclusive are left out. Entries that show only a call come without a potency. Active and inactive are the calls of the source. Unless noted, calls follow the shape of the dose curve; as a rule, active = well fitted curve in the direction sought with a large enough effect; inconclusive = small, poorly fitted or top-dose-only effect, or another doubt; inactive = no such curve, though single readings can be large; an effect the other way counts as inactive or inconclusive.

How the values were obtained:
[1] = molecular target: Aldehyde dehydrogenase, mitochondrial (Homo sapiens) (UniProt P05091); test: qHTS for Inhibitors of the Aldehyde Dehydrogenase Family (ALDH2) Confirmatory screens (AID 2061303; active = well fitted inhibition curve with a large enough effect; title and protocol of this record describe different tests; also: nearly all actives have a fitted effect of over 45% in size; also: potency is read from the fitted curve at half-maximal effect); settings: ALDH inhibition qHTS; series mostly up to 45.4 µM
[2] = molecular target: Aldehyde dehydrogenase, mitochondrial (Homo sapiens) (UniProt P05091); test: qHTS for Inhibitors of the Aldehyde Dehydrogenase Family (ALDH2) Primary screen (AID 2061308); settings: ALDH2 enzyme inhibition qHTS, 1536-well; series mostly up to 56 µM; also: nearly all actives have a fitted effect of over 55% in size
[3] = molecular target: Retinaldehyde dehydrogenase 3 (Homo sapiens) (UniProt P47895); test: qHTS for Inhibitors of the Aldehyde Dehydrogenase Family (ALDH1A3) Confirmatory screens (AID 2061311); settings: ALDH inhibition qHTS; series mostly up to 46 µM; also: nearly all actives have a fitted effect of over 60% in size; also: potency is read from the fitted curve at half-maximal effect
[4] = molecular target: Retinal dehydrogenase 2 (Homo sapiens) (UniProt O94788); test: qHTS for Inhibitors of the Aldehyde Dehydrogenase Family (ALDH1A2) Confirmation screens (AID 2061314); settings: ALDH1A2 enzyme inhibition qHTS confirmation; series mostly up to 45.9 µM; also: nearly all actives have a fitted effect of over 65% in size; also: potency is read from the fitted curve at half-maximal effect
[5] = molecular target: Retinaldehyde dehydrogenase 3 (Homo sapiens) (UniProt P47895); test: qHTS for Inhibitors of the Aldehyde Dehydrogenase Family (ALDH1A3) Primary screen (AID 2061315); settings: ALDH inhibition qHTS; series mostly up to 56 µM
[6] = molecular target: Aldehyde dehydrogenase 1A1 (Homo sapiens) (UniProt P00352); test: qHTS for Inhibitors of the Aldehyde Dehydrogenase Family (ALDH1A1) Confirmatory screens (AID 2061316); settings: ALDH inhibition qHTS; series mostly up to 47.3 µM; also: nearly all actives have a fitted effect of over 65% in size; also: potency is read from the fitted curve at half-maximal effect
[7] = BET inhibitor-based combinations targeting novel dependencies in MECOM-rearranged (r) AML: SET-2 cell line (AID 2202231); settings: SET-2 AML cells viability, CellTiter-Glo luminescence, 48 h; viability: hits give low values, concentration not given here; also: potency is read from the fitted curve at half-maximal effect; nearly all actives have a fitted effect of over 35% in size
Method in brief: (§1)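 Here, 11-point titrations of each agent were applied to 500 seeded cells and incubated 48 hr; CellTiter-Glo signal, scaled against DMSO and empty wells, was integrated as AUC, then Z-scored within the individual line.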

[8] = BET inhibitor-based combinations targeting novel dependencies in MECOM-rearranged (r) AML: MV-4-11 cell line (AID 2202233); settings: MV-4-11 AML viability, CellTiter-Glo luminescence, 48 h; series mostly up to 46 µM; also: potency is read from the fitted curve at half-maximal effect; nearly all actives have a fitted effect of over 45% in size
Method in brief: (§2)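 Normalized to DMSO and empty-well controls, the luminescence data from CellTiter-Glo after 48 hr drug exposure were fitted across 11 concentrations. Reported metrics are area under the dose-response curve and its Z-transformed form.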

[9] = BET inhibitor-based combinations targeting novel dependencies in MECOM-rearranged (r) AML: UCSD-AML1 cell line (AID 2202235); settings: UCSD-AML1 AML cells viability, CellTiter-Glo, 48 h; series mostly up to 46 µM; also: potency is read from the fitted curve at half-maximal effect; nearly all actives have a fitted effect of over 40% in size
Method in brief: as §2

[10] = BET inhibitor-based combinations targeting novel dependencies in MECOM-rearranged (r) AML: AML-191 cell line (AID 2202236; also: potency is read from the fitted curve at half-maximal effect; nearly all actives have a fitted effect of over 35% in size); settings: AML-191 viability, CellTiter-Glo luminescence, 48 h; series mostly up to 46 µM
Method in brief: as §1

[11] = BET inhibitor-based combinations targeting novel dependencies in MECOM-rearranged (r) AML: AML-194 cell line (AID 2202237; also: nearly all actives have a fitted effect of over 40% in size); settings: AML-194 (MECOM-r AML) viability, CellTiter-Glo, 48 h; series mostly up to 46 µM
Method in brief: as §1

O=C(Nc1cncc(O)c1)c1cccs1
Potency [1]: 12.7 µM (active) | Potency [2]: inactive | Potency [3]: 12.7 µM (active) | Potency [4]: 2.25 µM (active) | Potency [5]: inactive

Cc1cc(C=CC#N)cc(C)c1Nc1nc(Nc2ccc3c(c2)CCC3)c2[nH]cnc2n1
Potency [1]: inactive | Potency [2]: inactive | Potency [3]: inactive | Potency [4]: inactive | Potency [5]: inactive

O=S(=O)(Nc1ccc(O)c2ncccc12)c1ccccc1F
Potency [1]: 4.49 µM (active) | Potency [2]: inactive | Potency [3]: 2.25 µM (active) | Potency [4]: 2.83 µM (active) | Potency [6]: 2.01 µM (active)

NC(=O)C1CCN(c2nc(-c3ccc(F)cc3)cs2)CC1
Potency [1]: inactive | Potency [2]: inactive | Potency [3]: inactive | Potency [4]: inactive | Potency [5]: inactive

NC(=O)C1CCN(c2nc(-c3ccc(Cl)cc3)cs2)CC1
Potency [1]: inactive | Potency [2]: inactive | Potency [3]: inactive | Potency [4]: inactive | Potency [5]: inactive | Potency [6]: inactive

Cc1cnc(-c2ccccc2C(C)C)nc1NCC1CN(c2cccnc2)C1
Potency [1]: 11.3 µM (active) | Potency [2]: inactive | Potency [3]: 11.3 µM (active) | Potency [4]: 2.52 µM (active) | Potency [5]: inactive | Potency [6]: 8.96 µM (active)

Oc1ccc(Nc2nc(-c3ccc(Cl)cc3)cs2)cc1
Potency [1]: inactive | Potency [2]: inactive | Potency [3]: inactive | Potency [4]: inactive | Potency [5]: inactive | Potency [7]: 9.34 µM (active) | Potency [8]: 14.8 µM (active) | Potency [9]: 6.61 µM (active) | Potency [10]: 16.6 µM (active) | Potency [11]: inactive

CCOC(=O)c1c(-c2ccccc2)no[n+]1[O-]
Potency [1]: inactive | Potency [2]: inactive | Potency [3]: inactive | Potency [5]: inactive

FC(F)(F)c1cc(-c2ccc(CNc3nc(-c4ccncc4)nc4ccccc34)cc2)ccn1
Potency [1]: 8.91 µM (active) | Potency [2]: inactive | Potency [3]: 2.52 µM (active) | Potency [4]: 10 µM (active) | Potency [5]: inactive
